From PubChem BioAssay (EPA / NIEHS) come the findings set out here.

Results filed as inconclusive are left out. Activity calls are given as the source filed them. The calls were made as follows: active = hit-call score of the fitted dose curve at least 0.9, where 1 is the maximum; inconclusive = response in the unintended direction; inactive = score below 0.9.

A short description of the assay: ATG_XTT_Cytotoxicity: Cytotoxicity Assessment in the Attagene TRANS-FACTORIAL HepG2 Assay (AID 2283584).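 As to AC50: cells exposed to compound for 24 h before reading; active means loss of viability signal versus DMSO baseline.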 The method, then:
ATG_XTT_Cytotoxicity is a cell-based, single-readout assay that uses HepG2, a human liver cell line, with measurements taken at 24 hours after chemical dosing in a 24-well plate.ATG_XTT_Cytotoxicity is one of one assay component(s) measured or calculated from the ATG_XTT_Cytotoxicity assay. It is designed to make measurements of cell number, a form of viability reporter, as detected with […] signals by XTT cytotoxicity assay technology.Data from the assay component ATG_XTT_Cytotoxicity was analyzed into 1 assay endpoint. This assay endpoint, ATG_XTT_Cytotoxicity, was analyzed in the positive analysis fitting direction relative to DMSO as the negative control and baseline of activity. Using a type of viability reporter, loss-of-signal activity can be used to understand changes in the viability. Furthermore, this assay endpoint can be referred to as a primary readout, because the performed assay has only produced 1 assay endpoint. To generalize the intended target to other relatable targets, this assay endpoint is annotated to the cell cycle intended target family, where the subfamily is cytotoxicity.
Human liver HepG2 cells are transiently transfected with multiple reporter transcription units (MRTUs) in 6-well plates using FuGene 6 reagent (Roche; 3 ml FuGene/1 mg DNA). The MRTU constructs are regulated by a cis-regulating element (promoter). […] A major difference between the CIS and TRANS system is that in CIS activities of endogenous TFs are measured, whereas the TRANS assay evaluates changes in activities of exogenous, chimeric NR-Gal4 proteins. […] At the end of 24 hour incubation, total RNA was isolated using TriZol reagent (Invitrogen). The isolated RNA is then reverse-transcribed using oligo(dT) primer and Mo-MLV reverse transcriptase (Invitrogen) with DNAse I (Ambion) treatment for 30 min. The one-tenth of the produced cDNA was amplified by PCR using Taq DNA polymerase (Invitrogen) and two reporter sequence-specific primers. The PCR products were fluorescently labeled by primer extension with 6-arboxyfluorescein (6-FAM) 5'-labeled reporter sequence-specific primer (2 min at 95 C, 20 s at 68 C and 10 min at 72 C) and these products were digested with 5U of HpaI (New England Biolabs) for 2h at 37 C. The fragments were purified using Qiaquick PCR columns (Qiagen), analyzed on an ABI 3130xL genetic analyzer (Applied Biosystems) with peak positions identified by using a set of X-rhodamine (ROX)-labeled MapMarker1000 molecular weight standards (BioVentures). The raw capillary electrophoresis data was processed using Attagraph software (Attagene).
Consider `CC1CCCC1.[C-]#[O+].[C-]#[O+].[C-]#[O+].[Mn]`, for which the compound was classed as inactive.
Turning to `CN(C)C(=O)C(c1ccccc1)c1ccccc1`, the compound was called inactive.
On to `Nc1ccccc1C(=O)OCCc1ccccc1`, for which the compound was called inactive.
Take `CCOC(=O)C1OC1(C)c1ccccc1` (stereo not given): the result was inactive.
Take `CC(C)(C)C(O)C(Oc1ccc(-c2ccccc2)cc1)n1cncn1` (stereo not given): the compound was classed as inactive.
Consider `CC1(C)CC(=O)CC(C)(C)N1[O]`, for which the result was inactive.
With `CC1OC(C)OC(C)O1` (stereo not given), the result was inactive.
For `CN1C(=O)CCS(=O)(=O)C1c1ccc(Cl)cc1` (stereo not given), the call was inactive.
As for `CSc1nc(N=[N+]=[N-])nc(NC(C)C)n1`, the compound was called inactive.
Same read-out and setting: in the case of `O=S(=O)(O)OOS(=O)(=O)O` it was “inactive”; in that of `C=CCO`, “inactive”.
In the case of `CC1CCC(=O)O1` (stereo not given), the compound was classed as inactive.
`C=CCN(CC=C)C(=O)C(Cl)Cl`: the compound was classed as inactive.
With `CN(C)N`, the result was inactive.
`CNC(=N[N+](=O)[O-])NCC1CCOC1` (stereo not given): the compound was classed as inactive.
For the compound `Cc1ccc(C)c2ccccc12`, the result was inactive.
Same read-out and setting: in the case of `c1cc(OCC2CO2)ccc1Cc1ccc(OCC2CO2)cc1` (stereo not given) it was “inactive”; in that of `CCOC(=O)NC(=S)Nc1ccccc1NC(=S)NC(=O)OCC`, “inactive”.
As for `[N-]=[N+]=CC(=O)OC[C@H](N)C(=O)O`, the outcome was inactive.
Regarding `C=CC(=O)OC`, the call was inactive.
For `CCC1CCC(=O)O1` (stereo not given), the result was inactive.
Same read-out and setting: in the case of `CCOP(=O)(OCC)OCC` it was “inactive”; in that of `C[N+](C)(C)CC(=O)[O-]`, “inactive”; in that of `[Cl-].[Cl-].[Cl-].[Yb+3]`, “inactive”.
Consider `O=C1Nc2ccc(Cl)cc2C(c2ccccc2)=NC1O` (stereo not given), for which the compound was called inactive.
As for `CCNCC`, the outcome was inactive.
On the same count and under the same terms, in the case of `O=c1[nH]c(Cl)c(Cl)cc1Cl` it was “inactive”.
As to `N#CCNCC#N`, the call was inactive.
For `O=C(O)COc1ccccc1`, the outcome was inactive.
As to `O=[N+]([O-])c1cc(C(F)(F)F)c(Cl)c([N+](=O)[O-])c1Cl`, the half-maximal activity concentration (AC50) was 57.7 µM (active).
Turning to `CN(C)CCC#N`, the outcome was inactive.
Turning to `O=[N+]([O-])c1ccc(Cl)cc1`, the compound was classed as inactive.
Still for that read-out and setting: in the case of `CC(C)(c1cc(Cl)c(O)c(Cl)c1)c1cc(Cl)c(O)c(Cl)c1` it was “inactive”; in that of `N#Cc1cc(I)c(O)c(I)c1`, “inactive”.
For the compound `O=C(NC(=O)c1c(F)cccc1F)Nc1ccc(Oc2ccc(C(F)(F)F)cc2Cl)cc1F`, the result was inactive.
In the case of `Nc1ccc([N+](=O)[O-])cc1N`, the compound was classed as inactive.
With `CC1(C)C(=O)NC(=O)NC1=O`, the result was inactive.
As to `CC(=O)c1cc2c(cc1C)C(C)(C)C(C)CC2(C)C` (stereo not given), the compound was called inactive.
The same measure, in the same setting: next, `CCc1cccc(C)c1N(C(=O)CCl)[C@@H](C)COC`: “inactive”; `C[N+](C)(C)CC(=O)O`: “inactive”.

What is called AC50 is the midpoint of the concentration-response curve, whichever way the signal moves.
